# Activity calls are given as the source filed them.
# Columns and labels:
# [1] = test system: PRMT1 (protein arginine N-methyltransferase 1); experiment: PRMT1 binders on small-molecule microarrays, primary screen, biochemical, small-molecule microarray, 635 nm fluorescence (AID 1088); settings: small-molecule microarray binding, higher = more signal;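 also: binding of Prmt1 protein to compounds spotted on small-molecule microarray slides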
# [2] = yeast growth modulation, basal conditions, primary screen, YJM789 clinical isolate, OD600, 24 h (AID 1089);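 also: growth of clinical yeast isolate S. cerevisiae YJM 789 seeded 1000 cells per well; test concentration not given here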; settings: S. cerevisiae YJM789 growth, higher = more signal, called active from +8 up or from −8 down
# [3] = fission yeast growth modulation, primary screen, strain 972, OD600, 24 h, no modulator (AID 1090);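 also: basal condition with compound alone and no growth modifier present; test concentration not given here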; settings: S. pombe 972 growth, higher = more signal, called active from +8 up or from −8 down
# [4] = S. cerevisiae growth modulation with rapamycin, primary screen, strain BY4716, OD600, 96 h (AID 1091); settings: higher = more signal, called active from +8 up or from −8 down; also: test concentration not given here
# [5] = target: Torsin-1A-interacting protein 2 (Homo sapiens) (UniProt Q8NFQ8); experiment: LULL1 binders on small-molecule microarray, primary screen, cell lysate, human LULL1 lysate, 635/667 nm fluorescence (AID 1092); settings: hLULL1 lysate binding, 635 nm fluorescence, higher = more signal;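 also: probe is lysate of COS7 cells overexpressing human LULL1; score merges per-feature 667 nm fluorescence with signal-to-noise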
# Sequence of Torsin-1A-interacting protein 2 (Homo sapiens) (Q8NFQ8 whole entry, looked up): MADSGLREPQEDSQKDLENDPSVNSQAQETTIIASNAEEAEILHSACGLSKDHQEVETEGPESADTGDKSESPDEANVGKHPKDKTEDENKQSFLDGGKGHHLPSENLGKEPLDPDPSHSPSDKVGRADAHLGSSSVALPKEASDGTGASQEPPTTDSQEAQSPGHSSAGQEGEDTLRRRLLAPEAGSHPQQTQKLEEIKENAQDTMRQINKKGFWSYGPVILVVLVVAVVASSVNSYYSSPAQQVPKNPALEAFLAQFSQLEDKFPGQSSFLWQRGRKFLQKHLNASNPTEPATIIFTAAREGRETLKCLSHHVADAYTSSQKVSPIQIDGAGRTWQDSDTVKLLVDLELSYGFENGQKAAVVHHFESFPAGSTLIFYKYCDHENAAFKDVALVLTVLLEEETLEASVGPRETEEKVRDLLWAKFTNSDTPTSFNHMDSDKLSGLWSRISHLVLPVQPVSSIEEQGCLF
# [6] = E. coli growth modulation, two-sided OD650, primary screen, E. coli filamentation project, strain DRC41, 24 h (AID 1093); settings: OD650, 24 h, higher = more signal, called active from +8 up or from −8 down;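 also: MC1000 strain lacking acrAB efflux and sulA so SOS filamentation is blocked; test concentration not given here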
# [7] = small-molecule microarray binders of probe aLefty2, primary screen, biochemical, biotinylated probe, 635/667 nm fluorescence (AID 1094); settings: higher = more signal;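 also: score merges spot fluorescence near 667 nm with spot signal-to-noise ratio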
# [8] = test system: Noggin (protein binding on small-molecule microarray); experiment: Noggin binders on small-molecule microarray, primary screen, biochemical, 635/667 nm fluorescence (AID 1095); settings: 635 nm fluorescence, higher = more signal;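 also: score merges 667 nm feature fluorescence with signal to noise over triplicate slides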
# [9] = target: Neurogenic locus notch homolog protein 3 (Homo sapiens) (UniProt Q9UM47); experiment: NOTCH3 binders on small-molecule microarray, primary screen, biochemical, 635/667 nm fluorescence (AID 1096); settings: NOTCH3 binding, 635 nm fluorescence, higher = more signal
# Sequence of Neurogenic locus notch homolog protein 3 (Homo sapiens) (Q9UM47 whole entry, looked up): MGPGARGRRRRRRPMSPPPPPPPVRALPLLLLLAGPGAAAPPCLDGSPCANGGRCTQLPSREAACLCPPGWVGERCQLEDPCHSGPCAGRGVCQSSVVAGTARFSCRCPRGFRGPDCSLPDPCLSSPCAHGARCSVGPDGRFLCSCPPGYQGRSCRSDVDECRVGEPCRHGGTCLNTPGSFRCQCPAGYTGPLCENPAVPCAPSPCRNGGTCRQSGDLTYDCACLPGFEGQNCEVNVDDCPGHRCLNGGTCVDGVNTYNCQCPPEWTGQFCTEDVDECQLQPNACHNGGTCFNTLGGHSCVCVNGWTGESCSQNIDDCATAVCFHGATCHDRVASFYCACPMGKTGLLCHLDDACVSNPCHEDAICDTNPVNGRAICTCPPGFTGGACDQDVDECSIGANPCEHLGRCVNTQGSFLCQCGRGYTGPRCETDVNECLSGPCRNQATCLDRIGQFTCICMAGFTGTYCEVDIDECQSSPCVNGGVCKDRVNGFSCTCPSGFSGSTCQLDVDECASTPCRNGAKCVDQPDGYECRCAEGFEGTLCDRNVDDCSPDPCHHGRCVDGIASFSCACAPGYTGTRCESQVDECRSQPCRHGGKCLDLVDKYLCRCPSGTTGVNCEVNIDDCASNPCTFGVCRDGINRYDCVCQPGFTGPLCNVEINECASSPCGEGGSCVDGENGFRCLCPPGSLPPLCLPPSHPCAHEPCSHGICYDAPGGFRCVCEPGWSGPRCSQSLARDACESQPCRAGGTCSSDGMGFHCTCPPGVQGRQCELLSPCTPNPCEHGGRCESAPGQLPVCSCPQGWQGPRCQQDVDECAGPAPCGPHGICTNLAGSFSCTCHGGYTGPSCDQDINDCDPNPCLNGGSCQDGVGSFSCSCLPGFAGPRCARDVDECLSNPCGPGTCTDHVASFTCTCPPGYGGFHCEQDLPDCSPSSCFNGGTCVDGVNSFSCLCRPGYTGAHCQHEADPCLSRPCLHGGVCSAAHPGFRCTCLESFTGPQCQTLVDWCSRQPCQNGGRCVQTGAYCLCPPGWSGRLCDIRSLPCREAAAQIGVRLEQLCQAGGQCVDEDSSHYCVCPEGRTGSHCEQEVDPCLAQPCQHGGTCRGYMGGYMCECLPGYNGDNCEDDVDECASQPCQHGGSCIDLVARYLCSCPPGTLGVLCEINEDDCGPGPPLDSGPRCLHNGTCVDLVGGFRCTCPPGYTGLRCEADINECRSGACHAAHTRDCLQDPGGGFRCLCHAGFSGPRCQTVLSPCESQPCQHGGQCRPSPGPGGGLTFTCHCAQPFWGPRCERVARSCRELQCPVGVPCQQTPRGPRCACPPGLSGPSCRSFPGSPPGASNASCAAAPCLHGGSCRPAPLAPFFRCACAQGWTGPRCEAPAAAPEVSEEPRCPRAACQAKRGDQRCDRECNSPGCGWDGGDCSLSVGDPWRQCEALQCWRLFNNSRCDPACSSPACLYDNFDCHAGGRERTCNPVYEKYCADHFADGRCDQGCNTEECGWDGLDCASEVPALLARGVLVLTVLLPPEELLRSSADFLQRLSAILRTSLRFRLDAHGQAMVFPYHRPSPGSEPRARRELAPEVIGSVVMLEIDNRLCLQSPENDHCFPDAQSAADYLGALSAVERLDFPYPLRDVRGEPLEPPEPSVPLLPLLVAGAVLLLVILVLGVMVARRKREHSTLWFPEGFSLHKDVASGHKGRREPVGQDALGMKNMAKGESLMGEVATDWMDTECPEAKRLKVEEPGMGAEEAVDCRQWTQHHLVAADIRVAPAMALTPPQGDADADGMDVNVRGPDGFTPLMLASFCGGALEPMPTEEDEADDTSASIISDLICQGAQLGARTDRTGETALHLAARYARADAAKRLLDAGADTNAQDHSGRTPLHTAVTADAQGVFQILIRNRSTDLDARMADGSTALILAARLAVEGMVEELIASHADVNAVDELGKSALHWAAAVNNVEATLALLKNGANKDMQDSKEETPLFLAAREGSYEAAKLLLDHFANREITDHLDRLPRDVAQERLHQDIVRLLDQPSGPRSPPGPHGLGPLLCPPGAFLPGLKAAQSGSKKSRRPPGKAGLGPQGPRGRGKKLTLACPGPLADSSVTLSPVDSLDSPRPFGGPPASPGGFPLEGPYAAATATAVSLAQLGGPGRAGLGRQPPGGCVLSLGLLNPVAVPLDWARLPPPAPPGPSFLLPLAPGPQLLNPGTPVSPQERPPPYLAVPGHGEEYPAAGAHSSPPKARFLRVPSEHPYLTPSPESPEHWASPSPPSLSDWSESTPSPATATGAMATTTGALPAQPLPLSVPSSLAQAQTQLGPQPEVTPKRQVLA
# [10] = small-molecule microarray binders of probe aEGFR, primary screen, biochemical, biotinylated probe, 635/667 nm fluorescence (AID 1097); settings: higher = more signal;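 also: probe is a biotinylated anti-EGFR antibody binding compounds printed on slides; score combines fluorescence near 667 nm and signal to noise of each spot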
# [11] = test system: Plasmodium falciparum Sir2 (PF13_0152, Sir2A); experiment: pfSir2 binders on small-molecule microarrays, primary screen, biochemical, small-molecule microarray, 635 nm fluorescence (AID 1098); settings: small-molecule microarray binding, fluorescence 635 nm; higher = more signal;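 also: score merges spot fluorescence intensity with its signal-to-noise ratio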
# [12] = small-molecule microarray binders of probe aDKK1, primary screen, biochemical, biotinylated probe, 635/667 nm fluorescence (AID 1099); settings: higher = more signal;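 also: score merges 667nm spot fluorescence with signal to noise across triplicate slides; reference of the scale not given here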
# [13] = small-molecule microarray binders of probe aCHRDL2, primary screen, biochemical, biotinylated probe, 635/667 nm fluorescence (AID 1100); settings: higher = more signal
# [14] = splicing luciferase reporter signal modulators, primary screen, spliceosome inhibition project, cell-based, HEK293, splice +/- reporter (AID 1101); settings: luminescence, 24 h, higher = more signal, called active from +8 up or from −8 down;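 also: HEK293 cells carrying a splicing-competent luciferase reporter gene; test concentration not given here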
# [15] = target: Fibroblast growth factor 10 (Homo sapiens) (UniProt O15520); experiment: FGF10 binders on small-molecule microarrays, primary screen, biochemical, small-molecule microarray, 635 nm fluorescence (AID 1102); settings: FGF10 binding, fluorescence 635 nm, higher = more signal
# Sequence of Fibroblast growth factor 10 (Homo sapiens) (O15520 whole entry, looked up): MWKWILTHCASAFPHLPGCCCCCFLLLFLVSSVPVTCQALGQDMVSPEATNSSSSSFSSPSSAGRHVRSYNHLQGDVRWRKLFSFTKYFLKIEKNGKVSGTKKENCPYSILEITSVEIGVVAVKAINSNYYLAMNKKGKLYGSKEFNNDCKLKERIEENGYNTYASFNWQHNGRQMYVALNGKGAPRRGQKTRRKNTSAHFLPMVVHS
# [16] = test system: glycogen synthase kinase-3 (GSK3A per assay name; protocol says GSK3B); experiment: GSK3 binders on small-molecule microarrays, primary screen, biochemical, small-molecule microarray, 635 nm fluorescence, GSK3A (AID 1103); settings: small-molecule microarray binding, fluorescence 635 nm; higher = more signal; also: the record names both GSK3A and GSK3B
# [17] = target: Epidermal growth factor receptor (Homo sapiens) (UniProt P00533); experiment: EGFR binders on small-molecule microarrays, primary screen, biochemical, small-molecule microarray, 635 nm fluorescence (AID 1104); settings: EGFR binding, higher = more signal;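 also: score merges 667 nm emission intensity with spot signal to noise over triplicate slides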
# Sequence of Epidermal growth factor receptor (Homo sapiens) (P00533 whole entry, looked up): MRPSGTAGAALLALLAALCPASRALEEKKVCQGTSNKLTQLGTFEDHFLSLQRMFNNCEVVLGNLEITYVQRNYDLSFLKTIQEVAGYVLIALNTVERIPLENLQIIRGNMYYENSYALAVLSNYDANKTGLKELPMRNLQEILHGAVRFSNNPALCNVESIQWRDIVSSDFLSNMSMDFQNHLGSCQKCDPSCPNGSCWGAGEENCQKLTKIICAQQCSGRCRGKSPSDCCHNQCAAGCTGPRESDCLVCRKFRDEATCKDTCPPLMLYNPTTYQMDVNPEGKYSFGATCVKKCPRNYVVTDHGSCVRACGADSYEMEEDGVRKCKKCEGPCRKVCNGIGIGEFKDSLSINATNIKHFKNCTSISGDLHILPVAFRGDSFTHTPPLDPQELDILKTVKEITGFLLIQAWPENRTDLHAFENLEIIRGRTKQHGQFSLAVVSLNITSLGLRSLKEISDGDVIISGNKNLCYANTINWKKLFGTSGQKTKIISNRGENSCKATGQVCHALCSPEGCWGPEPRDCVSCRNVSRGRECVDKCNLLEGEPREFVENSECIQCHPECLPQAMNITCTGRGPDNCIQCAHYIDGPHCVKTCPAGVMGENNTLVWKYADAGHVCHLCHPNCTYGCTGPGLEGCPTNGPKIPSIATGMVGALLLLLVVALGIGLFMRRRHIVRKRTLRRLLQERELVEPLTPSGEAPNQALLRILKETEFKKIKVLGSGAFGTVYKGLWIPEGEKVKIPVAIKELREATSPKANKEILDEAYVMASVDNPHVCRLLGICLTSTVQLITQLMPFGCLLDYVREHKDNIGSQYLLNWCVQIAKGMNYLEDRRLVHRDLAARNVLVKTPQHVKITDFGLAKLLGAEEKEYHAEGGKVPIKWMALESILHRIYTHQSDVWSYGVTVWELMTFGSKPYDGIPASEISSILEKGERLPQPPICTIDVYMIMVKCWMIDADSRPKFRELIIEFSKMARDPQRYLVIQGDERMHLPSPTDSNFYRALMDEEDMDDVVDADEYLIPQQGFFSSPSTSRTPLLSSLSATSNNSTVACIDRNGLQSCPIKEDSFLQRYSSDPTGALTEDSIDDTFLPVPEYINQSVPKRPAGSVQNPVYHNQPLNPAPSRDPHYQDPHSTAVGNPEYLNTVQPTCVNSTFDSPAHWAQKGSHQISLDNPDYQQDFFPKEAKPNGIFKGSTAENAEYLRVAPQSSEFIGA
# [18] = target: Follistatin-related protein 3 (Homo sapiens) (UniProt O95633); experiment: FSTL3 binders on small-molecule microarrays, primary screen, biochemical, small-molecule microarray, 635 nm fluorescence (AID 1105); settings: FSTL3 binding, higher = more signal;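 also: score merges emission near 667 nm and signal to noise per printed spot across three slides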
# Sequence of Follistatin-related protein 3 (Homo sapiens) (O95633 whole entry, looked up): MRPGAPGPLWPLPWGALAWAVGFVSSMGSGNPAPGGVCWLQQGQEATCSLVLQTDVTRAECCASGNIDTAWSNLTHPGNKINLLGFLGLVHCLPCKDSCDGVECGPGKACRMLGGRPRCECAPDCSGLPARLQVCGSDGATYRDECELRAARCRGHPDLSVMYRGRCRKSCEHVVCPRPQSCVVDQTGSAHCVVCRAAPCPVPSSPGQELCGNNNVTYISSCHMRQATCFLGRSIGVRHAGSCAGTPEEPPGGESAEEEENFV
# [19] = target: Dickkopf-related protein 1 (Homo sapiens) (UniProt O94907); experiment: DKK1 binders on small-molecule microarrays, primary screen, biochemical, small-molecule microarray, 635 nm fluorescence scan (AID 1106); settings: DKK1 binding, higher = more signal;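 also: score merges emission near 667 nm with signal to noise over three replicate slides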
# Sequence of Dickkopf-related protein 1 (Homo sapiens) (O94907 whole entry, looked up): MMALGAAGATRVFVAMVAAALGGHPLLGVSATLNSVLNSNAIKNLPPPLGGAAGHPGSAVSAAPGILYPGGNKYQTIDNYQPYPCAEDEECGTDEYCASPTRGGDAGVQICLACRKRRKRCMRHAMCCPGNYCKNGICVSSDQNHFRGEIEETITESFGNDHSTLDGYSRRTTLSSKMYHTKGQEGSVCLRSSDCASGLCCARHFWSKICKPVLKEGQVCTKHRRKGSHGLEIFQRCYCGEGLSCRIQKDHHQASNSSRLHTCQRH
# [20] = test system: Inhibin beta A chain (activin A); experiment: INHBA (activin A) binders on microarrays, primary screen, biochemical, small-molecule microarray, 635 nm fluorescence scan (AID 1107); settings: small-molecule microarray binding, higher = more signal;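 also: mouse activin A protein probed at 4.33 µg/mL on printed slides; score merges bound-protein fluorescence near 667 nm with spot signal-to-noise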
Compound,composite z-score [1],z-score [2],z-score [3],z-score [4],composite z-score [5],z-score [6],composite z-score [7],composite z-score [8],composite z-score [9],composite z-score [10],composite z-score [11],composite z-score [12],composite z-score [13],z-score [14],composite z-score [15],composite z-score [16],composite z-score [17],composite z-score [18],composite z-score [19],composite z-score [20]
CCCN1C(=O)[C@]2(COC(c3ccc(OCCCO)cc3)=N2)Cc2ccccc21,1.18,-0.102 (inactive),-2.37 (inactive),-1.35 (inactive),2.88,0.525 (inactive),0.303,0.134,0.112,-0.0774,1.08,1.09,1.1,0.409 (inactive),0.736,1,-0.542,0.378,0.0779,0.854
COCCOC(=O)N1C(=O)[C@@]2(c3cc(C#Cc4ccc(OC)cc4)ccc31)[C@H](C(=O)N1CCN(c3ncccn3)CC1)[C@H]1C(=O)O[C@H](c3ccccc3)[C@H](c3ccccc3)N1[C@@H]2c1ccc(O)cc1,0.344,-1.94 (inactive),-0.197 (inactive),0.872 (inactive),0.78,0.313 (inactive),-0.247,0.587,0.213,-0.0978,-0.12,-0.138,0.0953,-0.772 (inactive),-0.0132,-0.0617,-0.026,0.246,0.37,-0.0611
COCCOC(=O)N1C(=O)[C@@]2(c3cc(C#CCNC(N)=O)ccc31)[C@H](C(=O)N1CCc3cc(OC)c(OC)cc3C1)[C@H]1C(=O)O[C@H](c3ccccc3)[C@H](c3ccccc3)N1[C@@H]2c1ccc(OCCO)cc1,1.08,0.854 (inactive),0.575 (inactive),4.41 (inactive),0.277,0.692 (inactive),-0.0163,1.3,1.13,-0.0734,1.06,-0.0141,-0.053,-0.0304 (inactive),1.28,-0.08,0.528,1.17,0.529,0.886
COc1ccc([Si](C)(C)[C@@H]2[C@@H](CCn3cc([C@H](O)c4ccccc4)nn3)O[C@]3(C(=O)N(Cc4cccc(N5CCOC5=O)c4)c4ccccc43)[C@H]2C)cc1,-0.217,1.56 (inactive),1.45 (inactive),3.61 (inactive),0.697,0.894 (inactive),-0.117,-0.89,-1.29,-0.278,-1.35,-0.231,0.658,1.7 (inactive),-1.02,-1.01,-0.901,-0.995,-1.13,-0.495
O=C1OCC=C[C@H]2OC34C=CCN(c5ccc6ccccc6c5)C(=O)[C@H]3N(CCCO)C(=O)[C@@H]4[C@@H]12 (stereo not given in full),-0.3,0.0281 (inactive),-0.318 (inactive),0.0596 (inactive),-0.309,0.993 (inactive),0.0061,0.0654,0.0404,-0.186,1.17,0.0114,0.899,-1.72 (inactive),-0.709,-1.34,-1.15,-0.699,-1.06,0.374
COc1ccc([Si](C)(C)[C@@H]2[C@@H](CC(=O)N(CCO)Cc3ccccc3)O[C@]3(C(=O)N(C)c4ccccc43)[C@H]2C)cc1,1.54,-0.943 (inactive),0.14 (inactive),0.451 (inactive),1.81,-0.0145 (inactive),0.512,1.21,0.963,0.238,1.24,0.909,0.0207,0.841 (inactive),1.05,1.16,0.749,1.39,1.32,1.16
CC(=O)NCCCC[C@@H]1NC(=O)[C@@H]2C[C@H](C(=O)NCCCCCCNC(=O)CS)[C@H](c3ccc(O)cc3)N2C1=O,1.5,0.372 (inactive),-0.804 (inactive),0.778 (inactive),1.46,-0.581 (inactive),-0.103,0.171,0.0726,-0.142,1.18,-0.194,0.52,0.584 (inactive),-0.37,-0.0984,-0.755,-0.353,-0.233,-0.989
CCCCC=C[C@@H](NC(=O)c1cccs1)c1ccccc1,-0.0502,0.464 (inactive),0.845 (inactive),1.72 (inactive),2.01,-0.312 (inactive),0.0812,-0.222,0.955,-0.0746,-0.15,-0.0451,0.359,-3.77 (inactive),0.44,0.476,-0.273,-0.171,0.13,0.764
COC(=O)c1ccc(C23CC2(C(NP(=O)(c2ccccc2)c2ccccc2)c2ccccc2)C3)cc1 (stereo not given),0.214,-2.72 (inactive),-1.76 (inactive),-0.789 (inactive),3.18,0.259 (inactive),0.888,0.13,1.07,0.0632,0.36,1.83,1.39,-3.03 (inactive),0.831,-0.0094,0.134,0.835,-0.63,0.893

# From PubChem BioAssay
